HTT cytoprotect: Huntington cell model cytoprotection by ATP luminescence | AID 1471 | Potency, µM (doses to about 56.4 µM), usual class: activators | PC12 HTT-Q103 induced, cytoprotection, ATP luminescence, 40 h | actives 0.14% (n = 230,000); note: nearly all actives have a fitted effect of over 45% in size
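PC12 cells with ecdysone-inducible HTT exon 1 Q103-GFP, induced with 100 nM tebufenozide and co-treated with library compounds in a dose series (1536-well, 1500 cells/well). Cytoprotection read as ATP content by ATPlite luminescence.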
ERK EGF inh: EGF-driven ERK pathway inhibition. HEK293-V1b, EGF-stimulated phospho-ERK AlphaScreen. Potency, µM (top dose mostly 11.5 µM), actives largely listed as inhibitors. actives 0.41% (n = 130,000). AID 1454; note: nearly all actives have a fitted effect of over 55% in size
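In this qHTS, HEK293 cells with stable type-1 vasopressin (V1b) receptor were exposed to compound at 37C for 30 min, stimulated 5 min with EGF at 25 nM, lysed, and probed for phospho-ERK by AlphaScreen.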
IMPase Li inh: membrane-permeable IMPase blocker, potentiated with lithium | CHO-M1 cells, IP1 TR-FRET (IP-One), carbachol + lithium | Potency, µM (top dose mostly 59.4 µM), hits mostly inhibitors | actives 0.35% (n = 210,000) | AID 1457;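 note: IP1 builds up when IMPase is blocked and the TR-FRET signal falls; nearly all actives have a fitted effect of over 50% in size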
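Lithium-sensitised IP1 accumulation assay; M1-expressing CHO cells treated 30 min at 37C with compound. Competitive antibody detection by time-resolved FRET followed a 10 min room-temperature lysis step.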
NPSR antagonist: neuropeptide S receptor (human) antagonism, cAMP; actives 1% (n = 220,000); CHO-NPSR cells, cAMP TR-FRET, antagonist mode; Q6W5P4; Potency, µM (doses to about 38.3 µM), actives largely listed as inhibitors; note: nearly all actives have a fitted effect of over 50% in size
Target sequence (Q6W5P4 whole entry, looked up): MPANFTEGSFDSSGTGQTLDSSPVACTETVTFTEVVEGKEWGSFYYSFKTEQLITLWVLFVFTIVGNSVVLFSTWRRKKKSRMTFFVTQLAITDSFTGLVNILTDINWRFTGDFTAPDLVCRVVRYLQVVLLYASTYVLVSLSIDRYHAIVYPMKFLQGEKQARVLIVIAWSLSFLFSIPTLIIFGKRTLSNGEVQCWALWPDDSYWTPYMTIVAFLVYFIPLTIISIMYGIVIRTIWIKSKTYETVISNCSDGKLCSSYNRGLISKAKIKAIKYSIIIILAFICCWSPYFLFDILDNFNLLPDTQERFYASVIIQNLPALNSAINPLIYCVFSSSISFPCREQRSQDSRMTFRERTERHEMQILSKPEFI
HttQ103 aggreg: mutant huntingtin aggregation inhibition; PC12 HttQ103-GFP aggregates, Acumen cytometry, 40 h; Potency, µM (doses to about 46.1 µM), most hits filed as inhibitors; actives 1.1% (n = 220,000); AID 1688; note: nearly all actives have a fitted effect of over 60% in size
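Aggregate formation scored by laser-scanning cytometer (488 excitation, 500–530 emission) in lysed PC12 cells expressing Q103-GFP after 100 nM tebufenozide induction; library tested in dose series, with ATPLite reagent added in the multiplex.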
Numbers stand for hits; - = inactive; ? = inconclusive; . = no result shown; [ ] = dose if it differs, or a comment. In the library only some 1.9% were active in any assay of this set; here they are far more common. Calls come from the whole dose curve; as a rule, active = well fitted curve in the direction sought with a large enough effect; inconclusive = small, poorly fitted or top-dose-only effect, or another doubt; inactive = no such curve, though single readings can be large; an effect the other way counts as inactive or inconclusive.

SMILES	HTT cytoprotect	ERK EGF inh	IMPase Li inh	NPSR antagonist	HttQ103 aggreg
CCCCCCC1/C(=N/O)CCC1C(=O)OC (centres undefined)	-	.	-	-	4µM
Cc1ccccc1OCc1nc2ccccc2c(=O)n1/N=C/c1ccco1	-[10 µM]	-	-	-	22µM
CC(C)c1onc(C(=O)NC(C)c2ccccc2)c1[N+](=O)[O-] (centres undefined)	-	-	-	-	4.5µM
O=C(O)Cn1cc(/C=C/[N+](=O)[O-])c2ccccc21	.	-	-	-	-
COc1cccc(Nc2ncc3nc(-c4ccccc4)c(=O)n(C[C@H]4CCCO4)c3n2)c1	-	?	-	.	.
O=C(Nc1ccccc1)Nc1ccc2snnc2c1	-[10 µM]	-	-	-	11µM
CCCN1CC=C2C(C#N)=C(N)C(C#N)(C#N)C(c3cccc(OC)c3OC)C2C1 (centres undefined)	-[10 µM]	.	-	-	?
Cc1c(C(=O)NCc2ccc3c(c2)OCO3)sc2nc(-c3ccc(F)cc3)cn12	-	.	-	-	0.89µM
N#C/C(=C/c1ccc(N2CCCCCC2)o1)c1cccc(F)c1	?	.	-	6.3µM	?
Cc1cccc(-n2c(=S)[nH]c3c(oc4ccccc43)c2=O)c1	.	-	8.9µM	-	-
CN1/C(=C\P(=O)(N(C)C)N(C)C)C(C)(C)c2ccccc21	-[10 µM]	.	-	-	11µM
O=C(c1cc2sccc2n1Cc1ccccc1)N1CCc2ccccc21	-	.	-	10µM	-
O=C1c2cccc3c([N+](=O)[O-])ccc(c23)C(=O)N1Cc1cccnc1	-	?	-	-	35µM
COc1ccc(-c2cnnn2-c2ccc(NC(=O)c3ccc(S(=O)(=O)N4CCCCC4)cc3)cc2)cc1OC	-[10 µM]	-	-	3.2µM	-
COc1ccc(/C=C/C(=O)Nc2ccc(OC)nc2)cc1	.	-	-	-	-
COc1ccc(NC(=S)N(CCCN2CCOCC2)Cc2cn(C)c3ccccc23)cc1OC	-[10 µM]	-	-	-	-
O=C1C2=C(Nc3cc([N+](=O)[O-])ccc3N2)O[C@@H]1c1c[nH]c2ccc(COc3ccccc3)cc12	-[10 µM]	.	-	.	.
Cc1sc2ncnc(NCCN3CCOCC3)c2c1C	-	.	-	-	11µM
CCC(=O)N1CCc2cc(S(=O)(=O)Nc3ccc4c(c3)OCCO4)ccc21	-	.	-	-	7.9µM
Nc1sc(-c2ccccc2)cc1C(=O)O	-	.	-	-	-[9.22 µM]
Cc1ccc(C)c(NC(=O)CN(C)C(=O)CCN2C(=O)c3ccccc3C2=O)c1	-	.	.	-	14µM
Cc1sc(NC(=S)NC(=O)CCc2ccccc2)c(C(N)=O)c1C	-[10 µM]	-	11µM	-	?
CCOc1ccc(Cc2nccc3cc(OCC)c(OCC)cc23)cc1OCC	-	-	-	.	-
Cc1cc(C)c2ccc(N)nc2c1O	-[1.9 µM]	.	-	-	8.9µM
O=C(c1cnccn1)N1CCC2(CC1)CN(c1cccc(-c3ccccc3)c1)C2	-	-	-	.	.
SMILES	HTT cytoprotect	ERK EGF inh	IMPase Li inh	NPSR antagonist	HttQ103 aggreg
CC(C)(C)C(=O)Nc1ccc(C(=O)N/N=C/c2ccccc2OC(=O)c2ccccc2)cc1	-	.	-	-	11µM
CCOC(=O)c1c(NC(=O)/C=C/C(=O)O)sc(C)c1-c1ccc(C(C)(C)C)cc1	-	?	-	10µM	?
COc1ccc(C(C#N)C2(C)OCCO2)cc1OC (centres undefined)	-	.	-	-	2.5µM
CCOC(=O)c1c(C)n(-c2ccc(C)cc2)c2ccc(O)c(CN(C)C)c12	-	-	-	-	-
O=C1CC(N2CCN(c3ccc(Cl)c(Cl)c3)CC2)C(=O)N1 (centres undefined)	-	.	-	-	25µM
O=[N+]([O-])c1ccc(N/N=C2\CC3CC=CC23)cc1 (centres undefined)	-	-	-	-	?
Cc1cc(NC(=O)c2cccs2)no1	-[10 µM]	-	.	-	-[9.22 µM]
COc1cc(OC)cc(C(=O)Oc2c(CN3CCOCC3)cc(Cl)c3cccnc23)c1	-[10 µM]	-	.	?	4.5µM
CCCCCCCCNc1nc(Cl)nc(NCc2ccco2)n1	-[10 µM]	-	-	-	-
C[C@H](N)CCP(=O)(O)O	-	.	-	.	.
CCCCCCCCC[n+]1cccc2c3ccccc3ccc21	-	.	-	?	2.5µM
COc1ccc(CCNC(=O)c2cc(-c3ccco3)on2)cc1OC	?	-	-	-	?
CCOC(=O)OCC1OC(c2ccccc2)C=CC1Oc1ccc2oc(=O)cc(C)c2c1 (centres undefined)	-[10 µM]	.	.	.	.
O=C1Nc2ccc(Br)cc2/C1=C/C(=O)c1ccc2c(c1)OCO2	-[10 µM]	31.6µM	.	?	-[9.22 µM]
CC(NC(=O)OCc1ccccc1)C(=O)Oc1cc2oc(=O)cc(-c3ccccc3)c2cc1Cl (centres undefined)	-[10 µM]	-	-	-	8.91µM
COC(=O)c1scc(S(=O)(=O)C(C)C)c1N/N=C(\C#N)C(=O)c1ccc(Cl)cc1	-[10 µM]	-	.	-[7.67 µM]	-[9.22 µM]
COc1cc2c(cc1OC)C(c1ccccc1)=NCC2	-	-	-	-	-
c1cncc(-c2cc(-n3ccnc3)ncn2)c1	-	.	-	.	.
O=C1CNCCCN2CCN(CCCNCC(=O)Nc3ccc(cc3)S(=O)(=O)c3ccc(cc3)NC(=O)CNCCCN3CCN(CCCNCC(=O)Nc4ccc(cc4)S(=O)(=O)c4ccc(cc4)N1)CC3)CC2	-[10 µM]	.	.	.	.
Cc1[nH]c2ccc(F)cc2c1CCN(Cc1ccncc1)C(=S)Nc1ccc(F)cc1	-	-	-	7.9µM	-
O=C(/C=C/c1ccc(Cl)cc1)Nc1ccc(CN2CCOCC2)cc1	-[1.9 µM]	?	-	-	-
COC(=O)CCC(=O)NC(=S)Nc1sc(C)c(C)c1C(N)=O	.	-	?	-	-
C[C@@H](C(=O)Nc1nc(-c2ccccn2)cs1)N1C(=O)C2CCCCC2C1=O (some centres undefined)	-	.	-	-	?
N#C/C(=C/c1ccc(N2CCCCC2)o1)C(=O)Nc1ccc2ccccc2c1	-[10 µM]	-	-	-	2.5µM
CCN(CC)c1ccc(N=Cc2ccc([N+](=O)[O-])o2)cc1	-[10 µM]	?	-	-	14µM
Cc1ccc(S(=O)(=O)Oc2ccc(N=Nc3ccc(-c4ccc(N=Nc5c(O)ccc6cc(S(=O)(=O)O)cc(S(=O)(=O)O)c56)c(C)c4)cc3C)cc2)cc1	-	.	-	.	.
CN(C)S(=O)(=O)c1ccc(N2CCN(S(=O)(=O)c3ccc(F)cc3)CC2)c(Cl)c1	-[10 µM]	.	-	-	10µM
N[C@@H](C(=O)O)c1ccc(O)c(C(=O)O)c1	-	-	-	.	.
COc1cc(/C=C/C(=O)c2ccc(Cl)s2)cc(OC)c1O	-	.	-	10µM	-[9.22 µM]
CCc1ccc2c(c1)/C(=C/C(=O)c1cccs1)C(=O)N2	-	.	-	10µM	?
